Experiment [1] addresses Platelet-derived growth factor receptor alpha (Homo sapiens) (UniProt P16234). The note with it: at 10 µM.
Experiment [2] addresses Platelet-derived growth factor receptor beta (Homo sapiens) (UniProt P09619). The note with it: at 10 µM.
Experiment [3] concerns the target T1, 3-phosphoinositide-dependent protein kinase 1 (Homo sapiens) (UniProt O15530).
T1 sequence (whole entry): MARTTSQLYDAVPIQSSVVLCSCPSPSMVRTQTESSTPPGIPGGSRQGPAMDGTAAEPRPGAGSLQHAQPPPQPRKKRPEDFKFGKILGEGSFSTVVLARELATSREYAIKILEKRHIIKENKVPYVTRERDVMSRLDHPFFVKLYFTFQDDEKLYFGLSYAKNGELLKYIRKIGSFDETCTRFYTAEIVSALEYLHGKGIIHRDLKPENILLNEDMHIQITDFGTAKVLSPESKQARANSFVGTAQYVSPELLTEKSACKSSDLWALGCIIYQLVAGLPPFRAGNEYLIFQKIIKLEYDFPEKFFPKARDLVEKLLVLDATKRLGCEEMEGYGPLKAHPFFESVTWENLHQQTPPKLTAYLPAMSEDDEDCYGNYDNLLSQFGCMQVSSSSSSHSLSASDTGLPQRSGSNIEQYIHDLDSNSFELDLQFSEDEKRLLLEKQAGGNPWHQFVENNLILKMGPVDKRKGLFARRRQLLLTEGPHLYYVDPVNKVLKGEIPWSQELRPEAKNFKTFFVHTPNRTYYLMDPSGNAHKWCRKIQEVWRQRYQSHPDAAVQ
As to conditions: at 10 µM.

Experiment [4] deals with RAC-gamma serine/threonine-protein kinase (Homo sapiens) (UniProt Q9Y243). The note with it: at 1 µM.
Chain of RAC-gamma serine/threonine-protein kinase (Homo sapiens) (Q9Y243 whole entry): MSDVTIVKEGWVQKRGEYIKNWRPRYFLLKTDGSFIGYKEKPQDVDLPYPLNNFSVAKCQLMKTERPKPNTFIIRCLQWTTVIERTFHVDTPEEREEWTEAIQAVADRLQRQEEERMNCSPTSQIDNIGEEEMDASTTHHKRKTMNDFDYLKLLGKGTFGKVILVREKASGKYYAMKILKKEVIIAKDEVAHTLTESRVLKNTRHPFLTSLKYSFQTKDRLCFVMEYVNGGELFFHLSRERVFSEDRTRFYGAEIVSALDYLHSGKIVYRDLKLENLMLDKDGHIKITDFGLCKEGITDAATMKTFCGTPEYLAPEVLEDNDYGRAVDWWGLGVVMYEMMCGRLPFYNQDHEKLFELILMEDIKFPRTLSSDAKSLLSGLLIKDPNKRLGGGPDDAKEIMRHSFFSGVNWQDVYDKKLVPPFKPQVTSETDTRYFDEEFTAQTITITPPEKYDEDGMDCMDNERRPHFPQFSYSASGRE
Experiment [5] shares this target. The note with it: at 10 µM.
In experiment [6] the target is Protein kinase C alpha type (Homo sapiens) (UniProt P17252). As to conditions: at 1 µM.
Experiment [7] has the same target. The note with it: at 10 µM.
The target of experiment [8] is Protein kinase C beta type (Homo sapiens) (UniProt P05771). The note with it: at 1 µM.
Chain of Protein kinase C beta type (Homo sapiens) (P05771 2-671 limits assumed): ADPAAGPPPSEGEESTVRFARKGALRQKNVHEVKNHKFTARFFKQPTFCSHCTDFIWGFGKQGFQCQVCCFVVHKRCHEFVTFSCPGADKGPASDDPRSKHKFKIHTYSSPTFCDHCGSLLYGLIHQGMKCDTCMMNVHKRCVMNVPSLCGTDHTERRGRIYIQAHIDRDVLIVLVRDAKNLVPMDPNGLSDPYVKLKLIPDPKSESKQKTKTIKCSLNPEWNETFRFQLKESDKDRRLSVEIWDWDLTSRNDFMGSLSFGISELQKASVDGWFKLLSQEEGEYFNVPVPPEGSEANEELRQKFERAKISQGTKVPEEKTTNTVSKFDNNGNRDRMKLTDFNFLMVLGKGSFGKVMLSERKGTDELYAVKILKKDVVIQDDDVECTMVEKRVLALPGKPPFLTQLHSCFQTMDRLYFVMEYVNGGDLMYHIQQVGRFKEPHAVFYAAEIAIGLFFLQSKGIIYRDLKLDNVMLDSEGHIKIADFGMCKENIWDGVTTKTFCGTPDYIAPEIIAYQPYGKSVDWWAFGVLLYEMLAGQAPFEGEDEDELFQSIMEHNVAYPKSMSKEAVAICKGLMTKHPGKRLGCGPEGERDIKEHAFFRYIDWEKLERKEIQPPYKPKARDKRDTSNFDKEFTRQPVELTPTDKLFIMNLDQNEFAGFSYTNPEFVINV
The target is the same in experiment [9]. The note with it: at 10 µM.
Experiment [10] has the same target. As to conditions: at 1 µM. This is another data set of the same source.
Experiment [11] has the same target. The note with it: at 10 µM. The source holds these as a separate data set.
The target in experiment [12] is Protein kinase C gamma type (Homo sapiens) (UniProt P05129). The note with it: at 1 µM.
Experiment [13] shares this target. As to conditions: at 10 µM.
The target of experiment [14] is Protein kinase C delta type (Homo sapiens) (UniProt Q05655). As to conditions: at 1 µM.
Chain of Protein kinase C delta type (Homo sapiens) (Q05655 whole entry, looked up): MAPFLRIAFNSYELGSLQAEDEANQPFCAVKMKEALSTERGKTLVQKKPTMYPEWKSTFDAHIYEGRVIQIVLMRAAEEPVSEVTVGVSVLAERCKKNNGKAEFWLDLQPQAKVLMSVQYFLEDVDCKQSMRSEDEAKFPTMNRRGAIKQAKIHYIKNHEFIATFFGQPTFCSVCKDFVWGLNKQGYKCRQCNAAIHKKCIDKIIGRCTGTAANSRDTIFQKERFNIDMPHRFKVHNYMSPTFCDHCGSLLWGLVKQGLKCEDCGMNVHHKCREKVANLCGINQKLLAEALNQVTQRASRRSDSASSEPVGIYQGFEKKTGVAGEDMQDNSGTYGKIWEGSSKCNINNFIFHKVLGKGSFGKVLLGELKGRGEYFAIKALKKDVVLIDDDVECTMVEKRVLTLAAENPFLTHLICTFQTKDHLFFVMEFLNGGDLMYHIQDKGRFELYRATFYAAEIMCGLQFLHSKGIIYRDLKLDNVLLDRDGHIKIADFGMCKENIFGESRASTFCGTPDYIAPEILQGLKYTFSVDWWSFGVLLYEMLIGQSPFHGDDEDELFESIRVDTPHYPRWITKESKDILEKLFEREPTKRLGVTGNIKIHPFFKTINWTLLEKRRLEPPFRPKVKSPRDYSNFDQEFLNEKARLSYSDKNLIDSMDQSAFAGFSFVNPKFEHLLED
The target of experiment [15] is Platelet-derived growth factor receptor beta (Homo sapiens) (UniProt P09619). As to conditions: at 1 µM.
For experiment [16], the target named is T1, 3-phosphoinositide-dependent protein kinase 1 (Homo sapiens). As to conditions: at 1 µM.
Experiment [17] addresses cAMP-dependent protein kinase catalytic subunit alpha (Homo sapiens) (UniProt P17612). As to conditions: at 1 µM.
For experiment [18] the target is unchanged. As to conditions: at 10 µM.
Experiment [19] deals with RAC-alpha serine/threonine-protein kinase (Homo sapiens) (UniProt P31749). As to conditions: at 1 µM.
Chain of RAC-alpha serine/threonine-protein kinase (Homo sapiens) (P31749 whole entry): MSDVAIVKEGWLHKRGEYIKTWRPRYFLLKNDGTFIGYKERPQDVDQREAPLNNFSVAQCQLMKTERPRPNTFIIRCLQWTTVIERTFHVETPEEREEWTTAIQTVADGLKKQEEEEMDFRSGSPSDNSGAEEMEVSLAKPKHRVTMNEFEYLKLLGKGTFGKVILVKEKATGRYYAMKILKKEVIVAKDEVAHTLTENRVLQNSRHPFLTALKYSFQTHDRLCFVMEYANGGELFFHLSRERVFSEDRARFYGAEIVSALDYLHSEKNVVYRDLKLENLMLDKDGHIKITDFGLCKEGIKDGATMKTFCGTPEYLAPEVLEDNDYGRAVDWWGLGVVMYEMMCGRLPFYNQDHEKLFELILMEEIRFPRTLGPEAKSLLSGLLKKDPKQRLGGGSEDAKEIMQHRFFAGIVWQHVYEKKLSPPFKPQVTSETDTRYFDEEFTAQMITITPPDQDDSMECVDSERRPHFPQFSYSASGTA
For experiment [20] the target is unchanged. The note with it: at 10 µM.

The source of these data is ChEMBL document CHEMBL2218924, “A broad activity screen in support of a chemogenomic map for kinase signalling research and drug discovery” (Biochem J, 2013).

The residual activity is the signal under treatment as a percentage of the control signal.

Chain of Platelet-derived growth factor receptor alpha (Homo sapiens) (P16234 whole entry): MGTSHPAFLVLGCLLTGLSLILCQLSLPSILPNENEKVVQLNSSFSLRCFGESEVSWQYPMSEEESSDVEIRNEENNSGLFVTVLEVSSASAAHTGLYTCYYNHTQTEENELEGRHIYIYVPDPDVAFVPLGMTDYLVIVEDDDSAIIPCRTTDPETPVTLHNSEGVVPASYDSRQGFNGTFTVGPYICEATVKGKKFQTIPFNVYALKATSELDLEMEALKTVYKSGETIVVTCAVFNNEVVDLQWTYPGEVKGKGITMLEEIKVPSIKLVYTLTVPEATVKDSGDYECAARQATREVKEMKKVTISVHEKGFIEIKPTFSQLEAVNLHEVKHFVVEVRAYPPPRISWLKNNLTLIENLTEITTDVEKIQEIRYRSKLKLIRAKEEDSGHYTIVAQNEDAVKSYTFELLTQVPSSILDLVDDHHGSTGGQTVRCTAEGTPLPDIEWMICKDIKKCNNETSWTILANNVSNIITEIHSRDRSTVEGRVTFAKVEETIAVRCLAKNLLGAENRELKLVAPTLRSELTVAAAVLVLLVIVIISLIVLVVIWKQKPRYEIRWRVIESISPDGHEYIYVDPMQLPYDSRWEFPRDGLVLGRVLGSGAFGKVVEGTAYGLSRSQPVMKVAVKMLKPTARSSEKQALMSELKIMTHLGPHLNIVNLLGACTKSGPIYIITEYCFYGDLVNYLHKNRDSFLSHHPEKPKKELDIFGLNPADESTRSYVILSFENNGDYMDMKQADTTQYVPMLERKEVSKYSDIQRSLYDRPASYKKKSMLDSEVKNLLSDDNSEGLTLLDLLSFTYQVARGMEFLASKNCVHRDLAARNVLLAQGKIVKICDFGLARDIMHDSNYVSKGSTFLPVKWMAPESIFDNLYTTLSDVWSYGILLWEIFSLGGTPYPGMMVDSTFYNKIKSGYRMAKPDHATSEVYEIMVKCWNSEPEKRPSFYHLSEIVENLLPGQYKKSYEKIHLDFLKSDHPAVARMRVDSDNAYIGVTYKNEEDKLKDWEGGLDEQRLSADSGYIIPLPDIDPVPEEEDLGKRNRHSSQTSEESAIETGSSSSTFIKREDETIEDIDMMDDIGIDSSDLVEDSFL

On to `CCn1cnc2c(Nc3cccc(Cl)c3)nc(N[C@@H]3CCCC[C@@H]3N)nc21`, for which the residual activity in [1] amounted to 86%; in experiment [2], 76%; in [3], 84%; in experiment [4], 94%; in experiment [5] it was 61%; in experiment [6], 89%. In addition, the residual activity was found to be 58% in [7]; 98% in [8]; 85% in experiment [9]; 99% in experiment [10]; 92% in experiment [11]; 81% in experiment [12]. The residual activity turned out to be 45% in [13] and 86% in [14].

In the case of `N/C(=N\[N+](=O)[O-])N/N=C\c1ccc(-c2cccc([N+](=O)[O-])c2)o1`, the residual activity in experiment [1] amounted to 54%; in experiment [15], 100%; in experiment [2], 60%; in [4], 77%; in experiment [5], 77%; in experiment [12], 91%. Besides, the residual activity in experiment [13] came out at 94%.

Take `O=C1NC(=O)c2c1c1c3ccccc3n3c1c1c2c2ccccc2n1C1CCC3O1`: the residual activity stood at 81% in [1]; 90% in [15]; 86% in experiment [2]; 27% in experiment [16]; 4% in experiment [3]; 70% in experiment [17]. In addition, the residual activity in [18] came out at 68%; in experiment [4], 96%; in experiment [5], 84%; in experiment [6], 96%; in experiment [8] it was 95%; in experiment [9] it was 91%. In addition, the residual activity came to 92% in experiment [12] and 96% in experiment [13].

Consider `Nc1nc(Nc2ccc(S(N)(=O)=O)cc2)nn1C(=S)Nc1c(F)cccc1F`, for which, in [19], the residual activity is 122%.

`CN[C@@H]1C[C@H]2O[C@@](C)([C@@H]1OC)n1c3ccccc3c3c4c(c5c6ccccc6n2c5c31)C(=O)NC4`: the residual activity in experiment [16] stood at 1%; in experiment [3], 0%.

`CC(C)(C)c1cc(C=C(C#N)C#N)cc(Br)c1O`: the residual activity amounted to 106% in experiment [1]; 103% in experiment [15]; 103% in experiment [2]; 102% in [16]; 98% in experiment [19]; 102% in experiment [20]. Besides, the residual activity in experiment [4] amounted to 106%; in experiment [5] it was 97%; in experiment [6] it was 106%; in experiment [8], 106%; in [9], 97%; in experiment [10] it was 108%. In addition, the residual activity in experiment [11] stood at 108%; in experiment [12], 98%; in [13], 103%; in [14] it was 98%.

As for `O=C1Nc2ccccc2/C1=C1/Nc2ccccc2/C1=N\OCCC(O)CO` (configuration not stated), the residual activity came to 113% in experiment [19] and 101% in experiment [20].

For the molecule `c1ccc(-c2n[nH]cc2-c2ccnc3ccccc23)nc1`, the residual activity in experiment [19] was determined as 96%.

As to `O=C1c2ccccc2-c2nc3nnnn3nc21`, the residual activity in [1] is 111%; in [15], 120%; in [2], 111%; in experiment [16], 121%; in experiment [3] it was 116%; in experiment [19] it was 103%. Besides, the residual activity in experiment [20] was determined as 112%; in experiment [4], 117%; in experiment [5], 100%; in [10] it was 101%.

As for `C[S+]([O-])c1ccc(-c2nc(-c3ccc(F)cc3)c(-c3ccncc3)[nH]2)cc1` (configuration not stated), the residual activity in experiment [1] turned out to be 108%; in experiment [15] it was 120%; in experiment [2], 120%; in experiment [16], 117%; in experiment [3], 107%; in experiment [17], 105%. Besides, the residual activity in experiment [19] came to 102%; in experiment [20], 105%; in experiment [4], 117%; in experiment [5], 75%; in experiment [6], 107%; in experiment [7], 90%. Further, the residual activity stood at 101% in experiment [8]; 70% in experiment [9]; 104% in [10]; 75% in experiment [11]; 104% in [12]; 103% in experiment [13]. The residual activity in experiment [14] is 105%.

For the molecule `COc1cc2c(cc1OC)-c1n[nH]c(Nc3cccc(F)c3)c1C2`, the residual activity in experiment [19] and in experiment [20] was 107% each time.

In the case of `COc1ccc2c(c1)/C(=C/c1cnc[nH]1)C(=O)N2`, the residual activity is 82% in experiment [1], 76% in [16], 20% in experiment [3] and 96% in experiment [14].

For the molecule `Nc1nc(Nc2ccc(S(N)(=O)=O)cc2)nn1C(=O)c1c(F)cccc1F`, the figures for the residual activity in [19] and in [20] were 104% and 103%, respectively.

On to `COc1cc2ncnc(Nc3cccc(Cl)c3)c2cc1OC`, for which the residual activity in [19] worked out at 86%.

`Ic1cccc(CSc2nnc(-c3ccncc3)o2)c1`: the residual activity in experiment [19] was determined as 116%.

On to `CCCC(=O)Oc1ccc2[nH]c(C(=O)c3cc4ccccc4[nH]3)cc2c1`, for which the residual activity in experiment [19] was 97%.

For `O=c1cc(N2CCOCC2)oc2c1ccc1ccccc12`, the residual activity in experiment [19] was found to be 103%; in experiment [20] it was 106%.

`Cn1cc(/C=C2\C(=O)Nc3ccc(S(N)(=O)=O)cc32)c2ccccc21`: the residual activity was 96% in experiment [19] and 101% in experiment [20].

For the molecule `CC(C)n1cnc2c(NCc3ccccc3)nc(NCCCO)nc21`, the residual activity is 107% in [19] and 110% in experiment [20].

Turning to `O=C(c1ccccc1)c1ccc(N2CCOCC2)cc1O`, the residual activity in [19] was determined as 96%; in experiment [20], 98%.

Consider `CCOc1cc2ncnc(Nc3cccc(Br)c3)c2cc1OCC`, for which the residual activity turned out to be 101% in [19] and 109% in experiment [20].

On to `O=C(CCCc1ccc(-c2ccccc2F)cc1)Nc1ccc(O)cc1`, for which the residual activity in experiment [19] was found to be 103%; in experiment [20] it was 105%.

Consider `COc1ccc(S(=O)(=O)N(CCO)c2ccccc2CN(C)C/C=C/c2ccc(Cl)cc2)cc1`, for which the values for the residual activity in experiment [19] and in experiment [20] were 116% and 112%, respectively.

As to `O=C1NC(=O)c2c1c1c3ccccc3[nH]c1c1[nH]c3cc(Br)ccc3c21`, the residual activity was 103% in experiment [19] and 106% in experiment [20].

Turning to `O=[N+]([O-])c1ccc(-c2nc(-c3ccc(F)cc3)c(-c3ccncc3)[nH]2)cc1`, the residual activity came out at 112% in experiment [19] and 103% in experiment [20].

On to `CN(C)c1ccc(/C=C2\C(=O)Nc3ccccc32)cc1`, for which the residual activity in experiment [19] was determined as 112%; in [20], 121%.

Take `O=C1Cc2c([nH]c3ccc([N+](=O)[O-])cc23)-c2ccccc2N1`: the residual activity in experiment [19] and in [20] was 104% throughout.

`N#C/C(=C(\N)Sc1ccc(N)cc1)c1ccccc1C(F)(F)F`: the residual activity is 112% in experiment [19] and 108% in [20].

In the case of `COc1cc2ncnc(Nc3ccc(Oc4ccccc4)cc3)c2cc1OC`, the residual activity in experiment [19] was 108%; in experiment [20], 107%.

On to `Cc1ccc(S(=O)(=O)/C=C/C#N)cc1`, for which the residual activity turned out to be 107% in experiment [19] and 112% in experiment [20].

For `C[C@@H](N)[C@H]1CC[C@H](C(=O)Nc2ccncc2)CC1`, the figures for the residual activity in [19] and in experiment [20] were 88% and 76%, respectively.

Regarding `CO[C@H]1C[C@@H]2CC[C@@H](C)[C@@](O)(O2)C(=O)C(=O)N2CCCC[C@H]2C(=O)O[C@H]([C@H](C)C[C@@H]2CC[C@@H](O)[C@H](OC)C2)CC(=O)[C@H](C)/C=C(\C)[C@@H](O)[C@@H](OC)C(=O)[C@H](C)C[C@H](C)/C=C/C=C/C=C/1C`, the residual activity stood at 105% in experiment [19] and 98% in experiment [20].

For `O=C(O)c1ccc2c3c1cccc3c(=O)n1c3ccccc3nc21`, the residual activity in experiment [19] was 111%; in [20], 100%.

With `O=c1c2ccccc2[nH]c(=S)n1CCN1CCC(=C(c2ccc(F)cc2)c2ccc(F)cc2)CC1`, the residual activity was 112% in experiment [19] and 107% in experiment [20].

Regarding `CCC(=O)Nc1ccc2ncnc(Nc3cccc(Br)c3)c2c1`, the residual activity in experiment [19] was found to be 99%; in [20], 106%.

With `CCCCc1c(-c2ccc(OC)cc2)[nH]c2nccnc12`, the residual activity in [19] was 118%; in [20], 106%.

Regarding `c1ccc(-c2cnc(Nc3ccc(OCCN4CCCC4)cc3)s2)cc1`, the residual activity in [19] was 102%; in experiment [20], 115%.

With `N#C/C(=C\c1ccc(O)c(O)c1)C(=O)NCc1ccccc1`, the results for the residual activity in [19] and in experiment [20] were 103% and 120%, respectively.

For `COc1cccc(-c2cc(=O)c3ccccc3o2)c1N`, the residual activity is 106% in experiment [19] and 109% in experiment [20].

In the case of `Cc1cccc(-c2[nH]c(C(C)(C)C)nc2-c2ccc3c(c2)OCO3)n1`, the residual activity in experiment [19] turned out to be 100%; in [20], 107%.

Turning to `Cc1nc(-c2ccccc2)c(-c2ccncc2)o1`, the results for the residual activity in experiment [19] and in experiment [20] were 110% and 102%, respectively.

In the case of `Nc1ncnc2[nH]nc(Nc3ccc(F)cc3)c12`, the values for the residual activity in [19] and in experiment [20] were 111% and 109%, respectively.

Take `O=C1c2ccccc2-[n+]2ccc3c([nH]c4ccccc43)c21`: the residual activity turned out to be 108% in experiment [19] and 107% in [20].

On to `Nc1n[nH]c2nnc(-c3c(-c4ccccc4)nn4ccccc34)cc12`, for which the values for the residual activity in [19] and in [20] were 111% and 99%, respectively.

As for `CO[C@H]1[C@@H](OC)C[C@H](C)[C@@H](OC)C2=CC(=O)C=C(NC(=O)/C(C)=C/C=C/[C@H](OC)[C@@H](OC(N)=O)/C(C)=C/[C@@H]1C)C2=O`, the figures for the residual activity in experiment [19] and in experiment [20] were 112% and 114%, respectively.

As for `COc1ccc(OC)c2c(=S)c3ccccc3[nH]c12`, the residual activity in [19] was 109%; in [20], 104%.
